Data reported in PubChem BioAssay (Tox21).
Inconclusive results are not listed. A call without a number means that no potency is given here. Activity calls are given as the source filed them. Unless noted, calls come from the whole dose curve; as a rule, active = well fitted curve in the direction sought with a large enough effect in the repeat runs; inconclusive = weak or mixed curves; inactive = no such curve, though single readings can be large; an effect the other way counts as inactive or inconclusive.

Assays:
[1] = qHTS assay to identify small molecule agonists of the estrogen receptor alpha (ER-alpha) signaling pathway in the presence of an antagonist - cell viability counter screen (AID 1259386);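 note: cells exposed to compounds for 22 h at 37 °C before the viability read; nearly all actives have a fitted effect of over 30% in size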; note: potency is the fitted concentration of half-maximal effect
Method in brief: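 Cells are starved of estrogens for 5 days in charcoal-stripped serum, seeded for 24hr and co-treated with ICI-182,780 (10.0nM final) and test compounds. After 22hr at 37C, viability is read as CellTiter-Fluor fluorescence.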

[2] = target: Progesterone receptor (Homo sapiens) (UniProt P06401); assay: qHTS assay to identify small molecule agonists of the progesterone receptor (PR) signaling pathway (AID 1346784; calls by dose curve; note: nearly all actives have a fitted effect of over 30% in size)
Method in brief: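 PR-UAS-bla HEK 293T cells (beta-lactamase reporter under UAS) in 2% charcoal-stripped FBS, dosed with 23 nL compound after 6 hr, incubated 16hr at 37C. LiveBLAzer B/G FRET substrate added, fluorescence read after 2 hours.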

[3] = qHTS assay to identify small molecule antagonists of the progesterone receptor (PR) signaling pathway - cell viability counter screen (AID 1346798); note: series mostly up to about 92 µM; nearly all actives have a fitted effect of over 50% in size
Method in brief: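 PR-UAS-bla HEK293T cells, 3,000/well in 2% charcoal-stripped FBS medium, dosed with compounds plus R5020 agonist and incubated 16 h at 37C. Viability then measured in the same wells by CellTiter-Glo luminescence after 30 min at RT.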

[4] = qHTS assay to identify small molecule antagonists of the TGF-beta/Smad signaling pathway - cell viability counter screen (AID 1346824); note: nearly all actives have a fitted effect of over 50% in size
Method in brief: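 SBE-bla HEK 293T cells, incubated overnight, then compound plus 0.25 ng/mL TGF-beta1 (stock added) for 5 hr at 37 C. Viability was read in the same wells by CellTiter-Glo luminescence after 30 min at room temperature.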

[5] = qHTS assay to identify small molecule agonists of the TGF-beta/Smad signaling pathway - cell viability counter screen (AID 1346829); note: top concentration of the series differs between compounds; nearly all actives have a fitted effect of over 45% in size
Method in brief: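 After overnight seating at 37 C and 5% CO2, reporter cells got compounds for 5 hr and FRET substrate for 2 hr; cell viability then came from CellTiter-Glo luminescence.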

[6] = qHTS assay to identify small molecule agonists of the TGF-beta/Smad signaling pathway (AID 1346859; active = well fitted activation curve with a large enough effect in the signal ratio in the repeat runs, not every such curve was filed as active; the % refers to the signal ratio; note: series mostly up to about 77 µM)
Method in brief: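 SBE-bla HEK293T cells plated overnight, then compound exposure for 5 h at 37 C. Beta-lactamase reporter read with LiveBLAzer B/G FRET substrate after 2 h at room temperature, fluorescence at 405 nm excitation, 460/530 nm emission.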

[7] = target: Thyrotropin-releasing hormone receptor (Homo sapiens) (UniProt P34981); assay: qHTS assay to identify small molecule antagonists of the thyrotropin-releasing hormone receptor (TRHR) signaling pathway (AID 1346877; active = well fitted inhibition curve with a large enough effect in the repeat runs, not every such curve was filed as active; note: potency is the fitted concentration of half-maximal effect)
Method in brief: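 Cells (TRHR-HEK293) are plated and kept 18 h at 37 °C/5% CO2. A calcium-sensitive dye is added for 2 h, compound follows for 5 min at room temperature, and TRH is then given at 1 nM final.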

[8] = target: Thyrotropin-releasing hormone receptor (Homo sapiens) (UniProt P34981); assay: qHTS assay to identify small molecule agonists of the thyrotropin-releasing hormone receptor (TRHR) signaling pathway (AID 1346891; calls by dose curve; note: series mostly up to about 58 µM)
Method in brief: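 HEK293 cells expressing TRHR plated 18 h at 37 C/5% CO2, calcium dye-loaded 2 h at 37 C, then compound added (agonist mode); kinetic calcium fluorescence read 3 min at 1 s intervals; 15 concentrations in triplicate.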

[9] = qHTS assay to identify small molecule agonists of the progesterone receptor (PR) signaling pathway - cell viability counter screen (AID 1346799; calls by dose curve; note: nearly all actives have a fitted effect of over 45% in size; note: potency is the fitted concentration of half-maximal effect)
Method in brief: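 Counter screen in the PR-UAS-bla HEK293T wells (2% charcoal-stripped FBS, 16 h compound exposure at 37 C) after the bla read. CellTiter-Glo added, 30 min at room temperature, luminescence read as cell viability.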

Progesterone receptor (Homo sapiens), sequence (P06401 whole entry, looked up): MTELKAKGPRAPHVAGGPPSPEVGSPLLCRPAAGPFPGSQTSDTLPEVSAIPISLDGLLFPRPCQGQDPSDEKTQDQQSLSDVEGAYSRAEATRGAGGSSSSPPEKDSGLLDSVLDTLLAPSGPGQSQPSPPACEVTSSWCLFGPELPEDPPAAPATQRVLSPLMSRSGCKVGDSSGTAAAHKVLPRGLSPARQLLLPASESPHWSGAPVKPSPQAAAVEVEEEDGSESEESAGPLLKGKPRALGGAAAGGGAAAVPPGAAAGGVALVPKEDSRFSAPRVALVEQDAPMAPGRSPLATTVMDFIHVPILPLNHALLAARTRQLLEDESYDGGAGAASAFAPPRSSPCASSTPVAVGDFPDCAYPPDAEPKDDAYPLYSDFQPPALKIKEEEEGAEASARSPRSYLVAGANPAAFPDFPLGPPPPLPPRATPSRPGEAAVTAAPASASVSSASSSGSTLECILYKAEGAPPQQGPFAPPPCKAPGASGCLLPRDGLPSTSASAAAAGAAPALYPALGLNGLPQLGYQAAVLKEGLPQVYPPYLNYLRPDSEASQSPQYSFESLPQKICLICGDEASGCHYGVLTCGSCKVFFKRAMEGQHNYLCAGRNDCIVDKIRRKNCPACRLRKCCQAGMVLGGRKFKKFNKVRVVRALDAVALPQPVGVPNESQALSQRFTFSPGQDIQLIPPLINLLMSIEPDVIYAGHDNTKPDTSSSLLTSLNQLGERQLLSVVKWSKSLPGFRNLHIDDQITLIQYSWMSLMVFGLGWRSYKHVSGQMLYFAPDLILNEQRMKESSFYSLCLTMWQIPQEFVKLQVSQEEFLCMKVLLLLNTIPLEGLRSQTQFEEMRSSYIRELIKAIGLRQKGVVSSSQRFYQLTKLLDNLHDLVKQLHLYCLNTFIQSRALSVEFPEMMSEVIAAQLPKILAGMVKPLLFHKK
Thyrotropin-releasing hormone receptor (Homo sapiens), sequence (P34981 whole entry, looked up): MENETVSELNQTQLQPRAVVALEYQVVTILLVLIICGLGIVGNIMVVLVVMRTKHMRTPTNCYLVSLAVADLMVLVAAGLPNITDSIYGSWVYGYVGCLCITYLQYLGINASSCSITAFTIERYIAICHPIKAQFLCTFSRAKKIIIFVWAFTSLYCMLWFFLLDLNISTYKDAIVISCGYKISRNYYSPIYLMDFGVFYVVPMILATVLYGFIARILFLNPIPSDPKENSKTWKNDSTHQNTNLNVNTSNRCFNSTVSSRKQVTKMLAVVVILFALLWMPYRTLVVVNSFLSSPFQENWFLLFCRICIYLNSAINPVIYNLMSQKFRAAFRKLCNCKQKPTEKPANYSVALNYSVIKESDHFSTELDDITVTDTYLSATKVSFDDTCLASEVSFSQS

SMILES | Potency [1] | Potency [2] | Potency [3] | Potency [4] | Potency [5] | outcome [6] | Potency [7] | Potency [8] | Potency [9]
CCOP(=S)(OCC)SC(CCl)N1C(=O)c2ccccc2C1=O (stereo not given) | inactive | inactive | inactive | inactive | inactive | inactive | inactive | inactive | 
CCOP(=S)(OCC)Oc1cc(C)nc(N(CC)CC)n1 | inactive | inactive |  | inactive | inactive | inactive | inactive | inactive | inactive
CC(=O)[O-].CC(=O)[O-].[Co+2] | inactive | inactive |  | inactive | inactive | inactive |  |  | 
BrCCCBr | inactive | inactive | inactive | inactive | inactive | inactive | inactive | inactive | 
ClSC(Cl)(Cl)Cl | inactive | inactive |  | inactive | inactive | inactive | inactive | inactive | inactive
Cc1c([N+](=O)[O-])cc2c(c1[N+](=O)[O-])C(C)(C)CC2(C)C | inactive | inactive | inactive |  | inactive | inactive | inactive | inactive | inactive
COP(=S)(NC(C)C)Oc1ccc(C)cc1[N+](=O)[O-] (stereo not given) | inactive | inactive | inactive | inactive | inactive | inactive | inactive | inactive | 
Nc1ccccc1-c1ccccc1 | inactive | inactive |  | inactive | inactive | inactive | inactive | inactive | 30.5 µM (active)
COC(=O)N(OC)c1ccccc1COc1ccn(-c2ccc(Cl)cc2)n1 | 0.864 µM (active) | inactive |  | inactive | inactive | inactive | inactive | inactive | 
CCOP(=S)(NC(C)C)Oc1ccccc1C(=O)OC(C)C (stereo not given) | inactive | inactive |  | inactive | inactive |  | inactive | inactive | 
CSSC | inactive | inactive |  | inactive | inactive | inactive | inactive | inactive | 
Oc1ccc([C@H]2CNCc3c2ccc(O)c3O)cc1O | 26.6 µM (active) | inactive | inactive | inactive | inactive | inactive | inactive | inactive | inactive
COc1ccc2c(c1OC)C(=O)O[C@@H]2[C@H]1c2cc3c(cc2CCN1C)OCO3 | 6.05 µM (active) | inactive |  | inactive | inactive | inactive | inactive | inactive | inactive
CC[N+]1(CC)CCC(OC(=O)C(O)(c2ccccc2)c2ccccc2)C1 (stereo not given) | inactive | inactive | inactive | inactive | inactive | inactive | inactive | inactive | 
Cc1cccc(Cc2cnc[nH]2)c1C | inactive | inactive | inactive | inactive | inactive | inactive |  |  | 
COc1nc(C)nc(NC(=O)NS(=O)(=O)c2ccccc2Cl)n1 | inactive | inactive |  | inactive | inactive | inactive | inactive | inactive | inactive

SMILES | Potency [1] | Potency [2] | Potency [3] | Potency [4] | Potency [5] | outcome [6] | Potency [7] | Potency [8] | Potency [9]
O=[N+]([O-])c1ccc(Cl)c(Cl)c1Cl | inactive | inactive |  | inactive |  | inactive | inactive | inactive | inactive
CN(C)CCc1c[nH]c2ccccc12 | inactive | inactive |  | inactive | inactive | inactive | inactive | inactive | 
CC(C)C(Nc1ccc(C(F)(F)F)cc1Cl)C(=O)OC(C#N)c1cccc(Oc2ccccc2)c1 (stereo not given) | inactive | inactive | inactive | inactive |  | inactive |  |  | 
O=S1(=O)OCC2C(CO1)C1(Cl)C(Cl)=C(Cl)C2(Cl)C1(Cl)Cl (stereo not given) | inactive | inactive | inactive | inactive |  |  | inactive | inactive | inactive
O=C(NC(=O)c1ccccc1Cl)Nc1ccc(OC(F)(F)F)cc1 | inactive | inactive |  | inactive | inactive | inactive |  |  | 
O=[N+]([O-])[O-].[Tl+] | inactive | inactive | inactive | inactive | inactive | inactive |  |  | 
CC1(C)[C@H](/C=C2\CCSC2=O)[C@@H]1C(=O)OCc1coc(Cc2ccccc2)c1 | inactive | inactive |  | inactive | inactive | inactive | inactive | inactive | 
BrCC(Br)(Br)Br | inactive | inactive |  | inactive | inactive | inactive | 15.7 µM (active) | inactive | 
C=CCOC(=O)c1ccccc1N | inactive | inactive | inactive | inactive | inactive | inactive |  |  | 
COc1ccc2c3c1O[C@H]1[C@H](O)CC[C@H]4[C@@H](C2)N(C)CC[C@@]341 | inactive | inactive |  | inactive | inactive | inactive | inactive | inactive | 
C=CC(=C)C | inactive | inactive | inactive | inactive | inactive | inactive | inactive | inactive | 
CCCCC/C=C\C/C=C\C/C=C\C/C=C\CCCC(=O)NCC(=O)O | inactive | inactive | inactive | inactive | inactive | inactive |  |  | 
CC(C)Br | inactive | inactive |  | inactive | inactive | inactive | inactive | inactive | inactive
O=C(CCCCl)c1ccc(F)cc1 | inactive | inactive | inactive | inactive |  | inactive |  |  | inactive
CCC(C)c1cccc(C(C)CC)c1O (stereo not given) | inactive | inactive |  | inactive | inactive | inactive | inactive | inactive | inactive
